# Measurements reported in ChEMBL document CHEMBL1201862, “PubChem BioAssay data set” (2004).
# “And” between values parts separate entries of the source, which are not always exact repeats. Equal values may be shown once. These assays gave more results; the selection is not random. For part of these data: Measured potencies and affinities stand elsewhere. The source made the active and inactive calls. Unless noted, the rule behind the calls is not given here.
# Experiments:
# [1] = target: Pyruvate kinase PKM (Homo sapiens) (UniProt P14618); test: qHTS Assay for Activators of Human Muscle Pyruvate Kinase.; type: functional
# [2] = target: Hypoxia-inducible factor 1-alpha (Homo sapiens) (UniProt Q16665); test: qHTS Assay for Identification of Small Molecule Agonists for Hypoxia Response Element Signaling Pathway. [Related pubchem assays: 915 ]; type: functional
# [3] = target: T1, M-phase phosphoprotein 8 (Homo sapiens) (UniProt Q99549)
# T1 sequence (whole entry): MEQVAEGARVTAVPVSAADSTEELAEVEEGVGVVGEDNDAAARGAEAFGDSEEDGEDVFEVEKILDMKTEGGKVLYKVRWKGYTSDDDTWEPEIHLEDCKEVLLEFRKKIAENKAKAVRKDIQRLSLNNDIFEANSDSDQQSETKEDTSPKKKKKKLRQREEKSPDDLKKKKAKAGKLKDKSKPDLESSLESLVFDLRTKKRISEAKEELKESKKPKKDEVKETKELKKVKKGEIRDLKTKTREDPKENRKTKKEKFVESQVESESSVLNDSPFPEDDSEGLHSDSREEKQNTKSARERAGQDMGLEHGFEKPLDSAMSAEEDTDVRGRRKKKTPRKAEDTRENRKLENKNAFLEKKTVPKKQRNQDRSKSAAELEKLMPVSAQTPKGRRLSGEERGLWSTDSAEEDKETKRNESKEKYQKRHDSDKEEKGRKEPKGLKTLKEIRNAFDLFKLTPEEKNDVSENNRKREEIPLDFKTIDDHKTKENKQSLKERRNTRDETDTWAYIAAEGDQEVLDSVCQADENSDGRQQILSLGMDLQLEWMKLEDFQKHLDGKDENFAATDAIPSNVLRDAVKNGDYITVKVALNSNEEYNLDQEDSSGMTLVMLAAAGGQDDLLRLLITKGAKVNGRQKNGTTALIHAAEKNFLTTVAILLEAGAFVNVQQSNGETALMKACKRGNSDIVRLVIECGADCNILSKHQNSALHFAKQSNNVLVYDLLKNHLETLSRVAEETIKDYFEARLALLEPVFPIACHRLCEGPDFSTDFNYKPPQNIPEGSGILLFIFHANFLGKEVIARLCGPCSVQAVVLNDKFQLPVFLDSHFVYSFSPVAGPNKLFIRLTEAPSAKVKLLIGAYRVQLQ
# [4] = target: ATPase family AAA domain-containing protein 5 (Homo sapiens) (UniProt Q96QE3); test: qHTS screen for small molecules that inhibit ELG1-dependent DNA repair in human embryonic kidney (HEK293T) cells expressing luciferase-tagged ELG1: Hit Confirmation using MMS Stimulated ELG1.; type: functional
# [5] = DNA binders by acridine orange displacement, dose response, counter-screen for EWS/Fli inhibitor project, biochemical, fluorescence polarization, cherry-pick (AID 720586)
# [6] = target: T2, DNA polymerase eta (Homo sapiens) (UniProt Q9Y253); test: qHTS for Inhibitors of Polymerase Eta: Confirmatory Assay for Cherry-picked Compounds.; type: functional
# T2 sequence (whole entry): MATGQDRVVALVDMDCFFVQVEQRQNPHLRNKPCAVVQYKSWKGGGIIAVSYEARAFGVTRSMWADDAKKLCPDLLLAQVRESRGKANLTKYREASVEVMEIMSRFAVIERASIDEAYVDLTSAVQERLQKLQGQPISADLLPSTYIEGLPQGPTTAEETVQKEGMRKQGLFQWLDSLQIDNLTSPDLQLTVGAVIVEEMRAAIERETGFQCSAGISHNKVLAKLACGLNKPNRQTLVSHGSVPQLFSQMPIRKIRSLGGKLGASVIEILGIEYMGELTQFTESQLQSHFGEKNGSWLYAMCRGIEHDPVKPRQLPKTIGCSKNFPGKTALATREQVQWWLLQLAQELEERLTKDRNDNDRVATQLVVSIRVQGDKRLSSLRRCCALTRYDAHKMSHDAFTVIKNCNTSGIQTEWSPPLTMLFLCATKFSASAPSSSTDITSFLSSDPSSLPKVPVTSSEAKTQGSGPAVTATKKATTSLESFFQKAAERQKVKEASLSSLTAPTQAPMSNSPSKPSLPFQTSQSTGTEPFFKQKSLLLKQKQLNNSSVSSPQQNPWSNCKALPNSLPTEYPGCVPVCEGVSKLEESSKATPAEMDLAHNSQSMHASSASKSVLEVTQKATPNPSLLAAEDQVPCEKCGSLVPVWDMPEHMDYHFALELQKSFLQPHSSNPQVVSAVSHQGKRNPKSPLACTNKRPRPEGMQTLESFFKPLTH
# [7] = target: Nuclear factor erythroid 2-related factor 2 (Homo sapiens) (UniProt Q16236)
# [8] = target: T3, DNA polymerase kappa (Homo sapiens) (UniProt Q9UBT6)
# T3 sequence (whole entry): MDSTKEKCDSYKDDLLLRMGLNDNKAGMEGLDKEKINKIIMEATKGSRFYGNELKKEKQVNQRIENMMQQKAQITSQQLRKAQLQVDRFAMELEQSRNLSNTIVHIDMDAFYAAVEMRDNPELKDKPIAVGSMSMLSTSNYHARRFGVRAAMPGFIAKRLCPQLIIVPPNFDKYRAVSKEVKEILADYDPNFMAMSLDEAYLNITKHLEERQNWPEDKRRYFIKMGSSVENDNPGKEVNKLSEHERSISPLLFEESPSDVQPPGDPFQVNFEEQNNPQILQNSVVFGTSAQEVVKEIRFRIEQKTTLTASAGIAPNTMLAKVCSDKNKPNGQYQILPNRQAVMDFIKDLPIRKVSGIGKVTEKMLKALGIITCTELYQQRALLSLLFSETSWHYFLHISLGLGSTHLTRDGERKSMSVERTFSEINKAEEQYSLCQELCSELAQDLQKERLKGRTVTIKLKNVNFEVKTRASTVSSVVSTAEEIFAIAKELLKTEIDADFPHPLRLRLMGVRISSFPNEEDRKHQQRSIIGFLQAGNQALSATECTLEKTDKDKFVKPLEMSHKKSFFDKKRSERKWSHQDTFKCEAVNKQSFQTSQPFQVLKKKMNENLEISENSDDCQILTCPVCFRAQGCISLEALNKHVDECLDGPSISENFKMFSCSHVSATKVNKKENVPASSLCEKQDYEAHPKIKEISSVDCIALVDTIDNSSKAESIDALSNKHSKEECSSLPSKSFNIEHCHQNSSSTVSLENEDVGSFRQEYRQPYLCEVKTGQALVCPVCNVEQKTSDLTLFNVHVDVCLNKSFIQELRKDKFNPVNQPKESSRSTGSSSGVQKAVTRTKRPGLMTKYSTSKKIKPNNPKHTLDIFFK
# Chain of Hypoxia-inducible factor 1-alpha (Homo sapiens) (Q16665 whole entry, looked up): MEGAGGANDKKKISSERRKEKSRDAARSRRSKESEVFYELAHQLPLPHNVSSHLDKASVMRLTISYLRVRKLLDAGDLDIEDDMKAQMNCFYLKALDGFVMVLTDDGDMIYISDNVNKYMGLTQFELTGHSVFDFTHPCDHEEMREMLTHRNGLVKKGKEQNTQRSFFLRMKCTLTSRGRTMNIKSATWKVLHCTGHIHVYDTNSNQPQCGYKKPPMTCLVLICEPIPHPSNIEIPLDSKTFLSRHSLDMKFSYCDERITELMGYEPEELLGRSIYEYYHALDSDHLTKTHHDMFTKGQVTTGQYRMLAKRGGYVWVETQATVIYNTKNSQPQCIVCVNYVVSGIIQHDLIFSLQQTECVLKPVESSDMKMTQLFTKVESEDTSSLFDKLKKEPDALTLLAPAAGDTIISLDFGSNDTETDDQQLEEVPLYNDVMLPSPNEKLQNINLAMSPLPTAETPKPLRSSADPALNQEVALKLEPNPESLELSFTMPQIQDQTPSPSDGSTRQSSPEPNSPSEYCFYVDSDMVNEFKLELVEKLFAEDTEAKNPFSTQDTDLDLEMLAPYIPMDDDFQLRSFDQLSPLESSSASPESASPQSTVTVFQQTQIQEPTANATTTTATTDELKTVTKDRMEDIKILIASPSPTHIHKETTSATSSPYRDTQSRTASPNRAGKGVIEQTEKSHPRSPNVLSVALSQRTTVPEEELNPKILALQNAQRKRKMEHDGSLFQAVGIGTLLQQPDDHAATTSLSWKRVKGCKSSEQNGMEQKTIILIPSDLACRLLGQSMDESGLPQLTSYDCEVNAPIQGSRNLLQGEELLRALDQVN
# Chain of ATPase family AAA domain-containing protein 5 (Homo sapiens) (Q96QE3 whole entry, the tested form may be a part): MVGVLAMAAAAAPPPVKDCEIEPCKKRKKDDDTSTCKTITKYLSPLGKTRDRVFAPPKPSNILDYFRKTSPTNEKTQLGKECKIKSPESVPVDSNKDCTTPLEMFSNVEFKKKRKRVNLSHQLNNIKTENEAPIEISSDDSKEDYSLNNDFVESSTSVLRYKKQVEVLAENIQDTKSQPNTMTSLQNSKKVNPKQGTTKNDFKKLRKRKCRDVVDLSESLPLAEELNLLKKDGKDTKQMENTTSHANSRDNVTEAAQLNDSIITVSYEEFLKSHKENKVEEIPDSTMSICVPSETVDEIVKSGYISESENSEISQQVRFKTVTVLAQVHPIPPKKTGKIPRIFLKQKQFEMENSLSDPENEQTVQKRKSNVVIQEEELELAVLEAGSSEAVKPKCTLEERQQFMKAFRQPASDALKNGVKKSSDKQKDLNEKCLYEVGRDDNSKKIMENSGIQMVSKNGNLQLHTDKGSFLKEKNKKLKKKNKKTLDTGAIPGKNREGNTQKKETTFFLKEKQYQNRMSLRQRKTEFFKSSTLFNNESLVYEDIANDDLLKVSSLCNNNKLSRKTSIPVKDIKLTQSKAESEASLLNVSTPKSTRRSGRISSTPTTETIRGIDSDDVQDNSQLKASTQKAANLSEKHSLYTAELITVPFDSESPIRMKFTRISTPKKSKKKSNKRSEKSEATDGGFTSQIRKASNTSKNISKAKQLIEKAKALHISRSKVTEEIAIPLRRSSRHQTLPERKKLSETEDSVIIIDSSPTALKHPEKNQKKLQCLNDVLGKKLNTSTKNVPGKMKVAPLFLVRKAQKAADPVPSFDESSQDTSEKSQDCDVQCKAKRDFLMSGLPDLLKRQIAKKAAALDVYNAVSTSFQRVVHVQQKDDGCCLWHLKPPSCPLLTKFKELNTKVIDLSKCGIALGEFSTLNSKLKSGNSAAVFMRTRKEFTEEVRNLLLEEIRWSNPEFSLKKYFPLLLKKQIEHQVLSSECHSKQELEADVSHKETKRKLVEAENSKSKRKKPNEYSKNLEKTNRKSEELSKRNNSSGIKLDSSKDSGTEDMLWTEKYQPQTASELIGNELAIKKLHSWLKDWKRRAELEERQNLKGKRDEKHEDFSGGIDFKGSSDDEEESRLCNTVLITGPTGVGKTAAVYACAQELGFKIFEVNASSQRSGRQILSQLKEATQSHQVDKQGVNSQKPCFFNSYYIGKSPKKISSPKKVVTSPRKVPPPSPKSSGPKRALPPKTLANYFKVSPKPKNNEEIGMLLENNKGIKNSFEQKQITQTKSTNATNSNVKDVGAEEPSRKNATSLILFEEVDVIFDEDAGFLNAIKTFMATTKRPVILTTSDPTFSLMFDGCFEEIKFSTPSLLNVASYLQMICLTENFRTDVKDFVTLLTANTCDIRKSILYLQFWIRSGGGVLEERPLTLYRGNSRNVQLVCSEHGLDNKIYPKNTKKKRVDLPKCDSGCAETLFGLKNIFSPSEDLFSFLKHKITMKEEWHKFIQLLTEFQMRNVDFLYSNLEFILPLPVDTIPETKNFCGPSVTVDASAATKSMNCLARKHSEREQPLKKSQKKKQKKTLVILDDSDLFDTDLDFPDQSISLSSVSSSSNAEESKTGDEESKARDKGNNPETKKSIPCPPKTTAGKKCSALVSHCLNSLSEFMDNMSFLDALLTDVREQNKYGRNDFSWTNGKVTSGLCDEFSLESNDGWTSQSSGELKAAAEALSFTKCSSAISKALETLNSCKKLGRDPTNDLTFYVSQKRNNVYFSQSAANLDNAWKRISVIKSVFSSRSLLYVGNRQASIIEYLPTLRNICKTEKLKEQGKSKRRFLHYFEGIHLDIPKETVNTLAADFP
# Chain of Pyruvate kinase PKM (Homo sapiens) (P14618 2-531 limits assumed): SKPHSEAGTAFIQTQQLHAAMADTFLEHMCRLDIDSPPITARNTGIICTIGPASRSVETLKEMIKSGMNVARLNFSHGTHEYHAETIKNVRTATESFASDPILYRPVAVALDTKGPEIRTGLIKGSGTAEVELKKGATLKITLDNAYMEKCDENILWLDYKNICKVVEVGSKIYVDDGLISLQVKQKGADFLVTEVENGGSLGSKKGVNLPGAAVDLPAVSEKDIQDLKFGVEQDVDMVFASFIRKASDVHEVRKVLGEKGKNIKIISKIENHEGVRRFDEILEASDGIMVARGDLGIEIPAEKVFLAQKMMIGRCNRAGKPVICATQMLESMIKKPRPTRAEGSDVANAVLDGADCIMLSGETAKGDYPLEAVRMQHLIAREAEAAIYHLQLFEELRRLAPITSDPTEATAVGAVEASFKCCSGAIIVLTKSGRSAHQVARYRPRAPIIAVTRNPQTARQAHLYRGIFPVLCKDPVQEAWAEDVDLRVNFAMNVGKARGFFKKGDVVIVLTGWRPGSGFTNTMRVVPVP
# Chain of Nuclear factor erythroid 2-related factor 2 (Homo sapiens) (Q16236 whole entry): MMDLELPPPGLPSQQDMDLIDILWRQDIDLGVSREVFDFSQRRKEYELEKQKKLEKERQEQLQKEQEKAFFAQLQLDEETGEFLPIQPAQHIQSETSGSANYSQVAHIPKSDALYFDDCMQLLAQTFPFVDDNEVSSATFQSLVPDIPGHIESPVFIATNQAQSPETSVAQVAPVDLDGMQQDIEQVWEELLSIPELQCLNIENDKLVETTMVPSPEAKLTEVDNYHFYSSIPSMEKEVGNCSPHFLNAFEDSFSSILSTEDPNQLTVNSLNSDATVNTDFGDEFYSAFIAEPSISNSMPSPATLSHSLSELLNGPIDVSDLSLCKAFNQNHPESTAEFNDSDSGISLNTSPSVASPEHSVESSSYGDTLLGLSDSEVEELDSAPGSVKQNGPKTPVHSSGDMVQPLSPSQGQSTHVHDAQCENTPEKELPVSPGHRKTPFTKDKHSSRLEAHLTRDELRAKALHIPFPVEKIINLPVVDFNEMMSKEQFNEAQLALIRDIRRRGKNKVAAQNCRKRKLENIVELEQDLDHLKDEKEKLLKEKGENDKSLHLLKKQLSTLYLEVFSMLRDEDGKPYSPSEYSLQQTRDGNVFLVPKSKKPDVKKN
molecule,measurement,setting,value
N[C@H](CCC(=O)O)C(=O)O,Potency,[1],inactive
O=C(O)Cc1ccccc1Nc1c(Cl)cccc1Cl,Potency,[2],6.31 µM (active) and 25.1 µM (active)
same,Potency,[3],inactive
O=C(O)c1cc(/N=N/c2ccc(S(=O)(=O)Nc3ccccn3)cc2)ccc1O,Potency,[4],inactive
COc1ccc(C2=Nn3c(nnc3-c3ccccc3F)SC2)cc1OC1CCOC1 (configuration not stated),AbsAC35,[5],137 µM (active)
Nc1nc2cc3c(cc2cc1C(=O)NCCc1c[nH]c2ccccc12)OCO3,AbsAC35,[5],251 µM (active)
CC(C)(O)c1ccccc1CC[C@@H](SCC1(CC(=O)O)CC1)c1cccc(/C=C/c2ccc3ccc(Cl)cc3n2)c1,Potency,[6],213 µM (active)
"CISPLATIN, CHEMBL11359",GI50,P388/ADR,0.561 µM
same,GI50,SN12K1,4.06 µM
same,GI50,P388,0.248 µM
CC(=O)OCc1ccccc1,Potency,[7],30.6 µM (active)
Cc1cc(C)c(NC(=O)Cn2c(=O)n(Cc3ccc(C(=O)NCc4ccco4)cc3)c(=O)c3sccc32)c(C)c1,Potency,[8],299 µM (active)
